Shown are actives, neighbours in structure and some others; about 2.8% of the full set was active somewhere.
KDM5B inhibitor: inhibitors of human KDM5B histone demethylase; Q9UGL1; KDM5B demethylase, FDH-coupled NADH fluorescence (FDH is formaldehyde dehydrogenase); Potency, µM (series often up to 57.7 µM), actives largely listed as inhibitors; 2.6% of 220,000 active; also: potency is read from the fitted curve at half-maximal effect; 0% is about no effect; nearly all actives have a fitted effect of over 70% in size
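Inhibition is measured as reduced NADH fluorescence generation from FDH coupling to formaldehyde release. Truncated KDM5BΔAP at 200 nM final acts on H3K4me3 peptide (12.5 µM in substrate mix) in pH 7.5 HEPES buffer with Tween-20, 30 min, room temperature.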
SNCA expr inh: SNCA gene expression inhibition. HEK-293 SNCA-luciferase knock-in, luminescence, 24 h. Potency, µM (series often up to 57.2 µM), for the others: top-dose activity change, negative = inhibition, usual class: inhibitors. 0.17% of 140,000 active;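 also: potency is read from the fitted curve at half-maximal effect; plate controls were DMSO cells for no effect and cell-free wells for full effect; nearly all actives have a fitted effect of over 45% in size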
IP6K1 inh: blocks human inositol hexakisphosphate kinase 1. Q92551. activity change, % (series mostly up to about 58 µM). IP6K1 kinase, ADP-Glo luminescence, 2 h; active compounds read low. 0.81% of 140,000 active; in the data active = activity change below about -25%; also: % is scaled to controls: 0 for no effect and ±100 for the full control effect
Target sequence (Q92551 whole entry, looked up): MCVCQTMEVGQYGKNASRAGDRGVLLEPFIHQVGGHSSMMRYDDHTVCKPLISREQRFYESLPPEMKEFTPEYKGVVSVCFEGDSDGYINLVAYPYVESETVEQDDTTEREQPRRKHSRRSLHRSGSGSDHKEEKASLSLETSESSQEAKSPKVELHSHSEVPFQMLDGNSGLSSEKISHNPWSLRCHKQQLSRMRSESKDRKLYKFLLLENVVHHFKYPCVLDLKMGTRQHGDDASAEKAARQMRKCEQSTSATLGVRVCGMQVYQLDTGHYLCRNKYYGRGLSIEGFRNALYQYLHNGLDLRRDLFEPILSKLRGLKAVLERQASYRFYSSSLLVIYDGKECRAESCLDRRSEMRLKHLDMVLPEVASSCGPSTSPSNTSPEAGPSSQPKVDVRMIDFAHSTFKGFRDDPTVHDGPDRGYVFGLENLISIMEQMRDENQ
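ADP-Glo luminescence measures ADP made by human IP6K1 during a 2 h RT reaction with ATP/IP6 (mix at 1.3 mM/130 uM); top library doses 57.5 and 19.1 uM final.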
SNCA viab count: reduces viability of HEK-293 SNCA reporter cells. HEK-293-SNCA-luc viability, GF-AFC fluorescence, 24 h. Potency, µM (series often up to 57.1 µM), for the others: at the highest dose activity change, negative = cytotoxicity, usual class: cytotoxic. 0.12% of 150,000 active. AID 1671193;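 also: potency is read from the fitted curve at half-maximal effect; 0% = DMSO-treated cells and -100% = medium-only wells without cells; nearly all actives have a fitted effect of over 30% in size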
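Cytotoxicity counterscreen: after 24 h compound treatment of genome-edited SNCA-luciferase HEK-293 cells, live-cell protease substrate GF-AFC read by fluorescence after 30 min; activity scaled between DMSO (0%) and medium-only (-100%), curves Hill-fitted.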
An asterisk follows results filed as active; i = inactive; ? = inconclusive; nt = no result given; [ ] = dose if it differs, or a comment. Unless noted, calls follow the shape of the dose curve; as a rule, active = well fitted curve in the direction sought with a large enough effect; inconclusive = small, poorly fitted or top-dose-only effect, or another doubt; inactive = no such curve, though single readings can be large; an effect the other way counts as inactive or inconclusive.

SMILES | KDM5B inhibitor | SNCA expr inh | IP6K1 inh | SNCA viab count
CNc1ccc(OC2CCN(C(=O)CCc3nc4ccccc4[nH]3)C2)nc1 (stereo unspecified) | 28.2µM* | -8.8% | 25.6 | 6.9%
CCCNC(=O)N1CCC(N2CC(OCC3CC3)C23CCCCC3)CC1 (stereo unspecified) | i | 12.1% | 11.6 | -1.8%
Cc1ccc2nc3n(c2c1)[C@@H](CNC1CCN(C)CC1)COC3 | i | 5.2%[87.6 µM] | -7.7 | 1.9%[87.6 µM]
O=C(Nc1cccc(C(F)(F)F)c1)N1C[C@@H](F)[C@@H](OCc2nc3ccccc3[nH]2)C1 | i | -7.4%[87.6 µM] | -24.6 | -9.2%[87.6 µM]
CCOc1ccc(/C=C/c2nc(C#N)c(NCc3ccco3)o2)cc1 | i | nt | nt | nt
NCCCN1C(=O)CC[C@H]2CN(C(=O)c3cnn4ccccc34)CC[C@H]21 | 22.4µM* | ? | 9.2 | -16.4%
CCCC1CCC(c2ccc(-c3ccc(CC)cn3)cc2)CC1C (stereo unspecified) | i | nt | nt | nt
COC(=O)CNC(=O)c1ccc2nccn2c1 | 112µM* | 12.5%[87.6 µM] | -3.2 | 6.9%[87.6 µM]
COc1cc(N2CCC(N(C)C)CC2)ccc1Nc1ncc(Cl)c(Nc2ccccc2P(C)(C)=O)n1 | nt | 8.55µM* | -3.8 | ?
COc1ccc(F)cc1-c1cccc(C(=O)NCCNC(=O)c2ccc(F)cc2)c1 | nt | -0.9% | -7.2 | 4.9%
Cc1noc(-c2cccc(OC3CN(C(=O)c4cccc5[nH]ccc45)C3)c2)n1 | 28.2µM* | 20.0% | -3.5 | 1.6%
COc1ccc(-c2nc(C(=O)N3CCCC3)n3ccccc23)cc1 | ? | 23.1%[87.6 µM] | 7.7 | 10.5%[87.6 µM]
NC(=O)Cn1ccc2cc(OCC3CCN(C(=O)CC4CC4)CC3)cnc21 | 35.5µM* | 10.8%[87.6 µM] | -11.7 | 1.0%[87.6 µM]
CCc1ccccc1OCCN(C)Cc1ncc[nH]1 | 22.4µM* | -0.5% | 2.6 | -3.8%
CC(C)(C)OC(=O)N1CC(N2CCc3ccccc32)C1 | i | 33.2%[87.6 µM] | 5.6 | -14.5%[87.6 µM]
CN(CCc1ccccn1)c1ccc(-c2nc(COc3ccccc3)no2)cn1 | 28.2µM* | 63.2% | 10.8 | -15.6%
COc1ccc(OC)c(NC(=O)C2CC(=O)N(c3n[nH]c4cccc(F)c34)C2)c1 (stereo unspecified) | 31.6µM* | 12.3% | -1.7 | 3.0%
O=C(Nc1ccc(S(=O)(=O)N2CCOCC2)cc1)c1nc(-c2ccccc2)n(-c2ccccc2)n1 | i | nt | nt | nt
Cc1cccc(-n2c3c(c(=O)[nH]c2=O)CN(Cc2ccco2)CN3)c1 | i | nt | nt | nt
CCC(C)NC(=O)N1CCN(Cc2c(C)noc2C)CC1 (stereo unspecified) | i | ? | -5.5 | -7.0%
COCCN1C(=O)c2ccccc2C(C(=O)NCCc2ccccc2)C12CCCC2 (stereo unspecified) | i | 67.2% | -0.3 | -11.1%
Cc1cn2nc(C(=O)NCc3ccc(Cl)cc3)cc2c(N(C)Cc2ccccc2)n1 | 14.1µM* | 0.8% | 4.6 | 8.0%
COc1ccc(-c2nn(-c3ccccc3C)c(OC(C)=O)c2-c2ccc(NC(C)=O)cc2)cc1OC | 28.2µM* | -20.7% | 7.1 | -17.7%
O=C(Cc1ccc(Cl)cc1)N1CCN(c2nnc3ccccn23)CC1 | 25.1µM* | -6.9% | 25.4 | 2.8%
COCCC(=O)N1CCCCCCNC(=O)[C@@H]2C[C@@H](C(=O)N3CCN(c4ccccn4)CC3)C[C@@H]21 | ? | 24.7% | -2.2 | ?
SMILES | KDM5B inhibitor | SNCA expr inh | IP6K1 inh | SNCA viab count
CC(=O)N1CCC(N2CC[C@@H](CO)N(C)c3ncccc3C2)CC1 | 35.5µM* | 0.8%[87.6 µM] | 3.5 | 4.8%[87.6 µM]
C#CCNC(=O)c1nc(C(C)(C)C)c2ccccn12 | 112µM* | 2.5%[87.6 µM] | -8.2 | -0.7%[87.6 µM]
CC(NC(=O)c1n[nH]c2ccccc12)C(=O)N1CCN(c2ccccn2)CC1 (stereo unspecified) | 22.4µM* | 1.8% | 2.0 | 4.5%
COc1cc(/C=C(\C#N)c2cccc(Cl)c2)c(Br)cc1OCc1ccc(F)cc1 | i | nt | nt | nt
COc1cc(OC)c2c(C)c(CC(=O)Nc3cccc(F)c3)c(=O)oc2c1 | i | nt | nt | nt
Cc1cc(C)c(CNC(=O)c2nc(-c3cccc(O)c3)cc3c2ccn3C)c(=O)[nH]1 | 35.5µM* | 3.5%[87.6 µM] | 13.7 | -29.3%[87.6 µM]
c1ccc(-c2ccnc(NCC(c3ccncc3)N3CCOCC3)n2)nc1 (stereo unspecified) | i | -22.2% | 27.1 | -8.7%
O=C(Cn1ccn2nc(-c3ccc(F)cc3)c(CO)c2c1=O)Nc1ccccc1Cl | 28.2µM* | -7.2% | 2.6 | 1.7%
CCN(CC)C(=O)[C@@H]1CCC[C@@H](NCc2cccc(OC)c2)CN(C)C(=O)C1 | i | -11.1%[87.6 µM] | -5.4 | 2.7%[87.6 µM]
O=c1c2nc(-c3ccsc3)ccc2ncn1-c1ccccc1 | 39.8µM* | 136.7%[87.6 µM] | 2.6 | 11.3%[87.6 µM]
CNC(=O)NC(=O)C(C)Sc1cc(C)c2cccc(C)c2n1 (stereo unspecified) | i | nt | nt | nt
C[C@H](NCc1ccc2c(c1)nc(NC(=O)c1ccc(-c3cn[nH]c3)s1)n2CCc1ccccc1)C(C)(C)C | nt | 6.81µM* | nt | ?
O=C(c1ccncc1)N1C[C@@H]2OCC(=O)N(Cc3ccncc3)[C@@H]2C1 | ? | 8.6%[87.6 µM] | -6.7 | 0.8%[87.6 µM]
Cc1cccc(Nc2ccccc2C(=O)NCc2cccs2)c1C | i | nt | nt | nt
CCOCC1(C)COc2ccc(C(=O)NCc3ccc(F)cc3)cc2N1 (stereo unspecified) | ? | 6.7%[87.6 µM] | 9.0 | -7.9%[87.6 µM]
CNC(=O)C1(C)CN(Cc2ccccc2)Cc2ccc(NCC(C)C)nc21 (stereo unspecified) | ? | -27.7%[87.6 µM] | 13.4 | -24.7%[87.6 µM]
CN(C)CCN(C)C(=O)c1ccc(-c2ncc3cnc(-c4ccccc4)cn23)cc1 | 31.6µM* | -6.1%[87.6 µM] | -12.4 | 5.4%[87.6 µM]
COc1cccc(-c2nc(N3CCOCC3)cc3c2CN(CC(F)(F)F)C3=O)c1OC | 31.6µM* | 18.7%[87.6 µM] | 8.0 | 0.9%[87.6 µM]
CN1Cc2ccc(N3CCOCC3)nc2C(C)(C(=O)NCc2ccccc2)C1 (stereo unspecified) | ? | -30.1%[87.6 µM] | 63.2 | -3.7%[87.6 µM]
O=C1CC2(CCN(Cc3cccnc3)CC2)Oc2ccccc21 | 35.5µM* | 23.3%[87.6 µM] | -0.1 | 2.7%[87.6 µM]
CCCn1nc(C(=O)N2CCN(c3ccccn3)CC2)c2ccccc2c1=O | i | nt | nt | nt
CCCc1noc(-c2cccn3c(CNC(=O)c4ccc(Cl)cc4)nnc23)n1 | ? | 1.4% | 11.9 | -11.0%
COC1CCC12CCN(Cc1ccc3c(c1)CCO3)CC2 (stereo unspecified) | nt | 9.1% | 22.4 | -7.0%
